Consider 27 molecules from PubChem BioAssay (NCATS).

Records with an inconclusive call do not appear. A number with no mark means an inactive call. The source made the active and inactive calls. Calls come from the whole dose curve; as a rule, active = well fitted inhibition curve with a large enough effect; inconclusive = small, poorly fitted or top-dose-only effect; inactive = no such curve, though single readings can be large or run the other way.
% is set by controls: 0 for no effect and ±100 for the full control effect; potency is the fitted concentration of half-maximal effect.

Sequence of N-terminal Xaa-Pro-Lys N-methyltransferase 1 (Homo sapiens) (Q9BV86 whole entry, looked up): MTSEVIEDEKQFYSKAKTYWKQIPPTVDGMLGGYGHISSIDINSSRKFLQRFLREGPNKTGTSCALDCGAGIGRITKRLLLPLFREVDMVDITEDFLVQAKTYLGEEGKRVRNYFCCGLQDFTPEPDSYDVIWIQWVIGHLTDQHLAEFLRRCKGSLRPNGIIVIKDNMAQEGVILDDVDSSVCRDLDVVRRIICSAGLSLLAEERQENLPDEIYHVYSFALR

In this experiment the target is N-terminal Xaa-Pro-Lys N-methyltransferase 1 (Homo sapiens) (UniProt Q9BV86). Kind of experiment: qHTS Assay for Inhibitors of N-terminal methyltransferase 1 (NTMT1): LOPAC validation of the NTMT1 SAHH-coupled ThioGlo3 Assay (AID 1347143).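 Note: SAH from peptide methylation measured as thiol fluorescence via SAHH coupling and ThioGlo3; nearly all actives have a fitted effect of over 70% in size.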 Conditions: recombinant NTMT1, SAHH-coupled ThioGlo3 fluorescence; series mostly up to 114 µM; activity change, negative = inhibition: at the top concentration. Summed up:
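Recombinant human NTMT1 (125nM) was pre-incubated 1 min at room temperature with compounds over a concentration range, then a mix of 100uM SAM, 10uM SAHH and 15uM ThioGlo3 (concentrations in added reagent) was added. ThioGlo3 fluorescence (ex 340/em 450nm) after 30 min was normalized to the initial reading.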
(In general: Quantitative high-throughput screening tests each substance at several concentrations.)
As to `COc1ccccc1N1CCN(CCN(C(=O)c2ccc(F)cc2)c2ccccn2)CC1`, the “activity change, negative = inhibition” value was -27.8%. `CCOC(=O)C12CC1/C(=N/O)c1ccccc1O2` (configuration not stated): the “activity change, negative = inhibition” value was -18%. As for `N#C/C(=C\c1ccc(O)c(O)c1)C(=O)NCCCNC(=O)/C(C#N)=C/c1ccc(O)c(O)c1`, the Potency was 39.8 µM (active). On the same count and under the same terms, with `CC[C@@H]1Cc2cc(O)ccc2C2=C1c1ccc(O)cc1C[C@H]2CC` the figure was 79.4 µM (active). On to `CCCn1c(=O)c2[nH]c(-c3ccc(S(=O)(=O)O)cc3)nc2n(CCC)c1=O`, for which the “activity change, negative = inhibition” value was 715%. As for `Cn1c(=O)c2[nH]c(-c3ccc(S(=O)(=O)O)cc3)nc2n(C)c1=O`, the Potency is 12.6 µM (active). Still for that read-out and setting: with `C[C@H](NC(=O)/C(C#N)=C/c1ccc(O)c(O)c1)c1ccccc1` the figure was 25.1 µM (active).

In the case of `CC(C)NC[C@H](O)COc1ccc(CC(N)=O)cc1`, the “activity change, negative = inhibition” value was -7.59%.

As to `O=C(O)C1=CC(=C(c2ccc(O)c(C(=O)O)c2)c2ccc(O)c(C(=O)O)c2)C=CC1=O`, the Potency was 25.1 µM (active). Regarding `CC(=O)/C(C)=N/O`, the “activity change, negative = inhibition” value was -21.4%. Regarding `CC(=O)O[C@H]1CC2(C)[C@@H](C[C@@H](O)[C@H]3[C@@]4(C)CC[C@@H](O)[C@@H](C)[C@@H]4CC[C@@]32C)C1=C(CCC=C(C)C)C(=O)O` (some centres not stated), the “activity change, negative = inhibition” value is 0.246%. Turning to `O=[N+]([O-])c1cccc2cn[nH]c12`, the “activity change, negative = inhibition” value is -25.1%. Still for that read-out and setting: with `NC/C=C\C(=O)O` the figure was -19.1%. With `CC[n+]1c(/C=C/C=C2/N(C)c3ccccc3C2(C)C)sc2ccccc21`, the Potency was 35.5 µM (active).

Take `N#C/C(=C\c1ccc(O)c(O)c1)C(=O)NCCc1ccccc1`: the Potency is 44.7 µM (active). On the same count and under the same terms, for `Nc1ncnc2c1c(-c1ccc(Oc3ccccc3)cc1)cn2C1CCCC1` the value was 79.4 µM (active); for `O=c1[nH]c(=S)[nH]c(-c2ccccc2)c1Cc1c(O)ccc2ccccc12`, 79.4 µM (active); for `NS(=O)(=O)c1cccc2c1c([N+](=O)[O-])cc1nc(O)c(O)nc12`, 50.1 µM (active). For the molecule `Cc1cccc(C)c1OCC(N)C(C)C` (configuration not stated), the Potency was 50.1 µM (active). Turning to `CN(C)S(=O)(=O)c1ccc2c(c1)/C(=C/c1cc3c([nH]1)CCCC3)C(=O)N2`, the “activity change, negative = inhibition” value is -16.1%. Take `O=c1cc(-c2ccccc2)[nH]c2nc(Cl)ccc12`: the Potency was 79.4 µM (active). Turning to `Nc1ccc(-c2nc3ccc(-c4nc5ccc(N)cc5[nH]4)cc3[nH]2)cc1`, the Potency is 56.2 µM (active). `CN1CCN(c2nc3cc(C(F)(F)F)ccc3n3cccc23)CC1`: the Potency is 39.8 µM (active). Consider `Nc1ccc2c3c(cccc13)C(=O)NC2=O`, for which the “activity change, negative = inhibition” value was -14.6%.

`COC(=O)C(N)Cc1ccc(Cl)cc1` (configuration not stated): the “activity change, negative = inhibition” value is -12.6%. Turning to `CCCCCCC/C=C\CCCCCCCCC(=O)O`, the “activity change, negative = inhibition” value is 2.77%. With `Cc1ccc([N+](=O)[O-])cc1S(=O)(=O)N(C)C`, the “activity change, negative = inhibition” value was -17.8%.
